Hit rate of the full screen: of about 5,500 compounds, about 2,000 (36%) were called active. Not shown: some 18% with an inconclusive outcome. No stated cut-off is given here; in the data, active means normalized growth mostly below about 0.91 (no sharp cut-off); inconclusive means no clear call, values can overlap the other calls; inactive means mostly above about 0.92. Some of the results follow.
Test: chemical genetic growth profiling, strain panel (AID 1159580);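 further: tested at 20 µM; growth read once vehicle control cultures reached saturation at 30 °C; 1 = growth at the plate median or of vehicle wells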
Conditions: S. cerevisiae deletion strains, growth OD
[1] = locus YAL040C, strain CLN3, stronger effect = lower value
[2] = locus YCL061C, strain MRC1 (second series), stronger effect = lower value
[3] = locus YDR363W, strain ESC2, stronger effect = lower value
[4] = locus YER002W, strain NOP16, stronger effect = lower value
[5] = locus YMR307W, strain GAS1, stronger effect = lower value
[6] = locus YNL153C, strain GIM3, stronger effect = lower value
[7] = locus YNL175C, strain NOP13, stronger effect = lower value
[8] = locus YNL197C, strain WHI3, stronger effect = lower value
[9] = locus YNL224C, strain SQS1, stronger effect = lower value
[10] = locus YOR083W, strain WHI5 (second series), stronger effect = lower value
[11] = locus YPL055C, strain LGE1, stronger effect = lower value
[12] = locus YHR030C, strain SLT2, stronger effect = lower value
[13] = locus YHR079C, strain IRE1, stronger effect = lower value
[14] = locus YJL095W, strain BCK1, stronger effect = lower value
[15] = locus YJR066W, strain TOR1, stronger effect = lower value
[16] = locus YLR113W, strain HOG1, stronger effect = lower value
[17] = locus YNL183C, strain NPR1, stronger effect = lower value
[18] = locus YOR231W, strain MKK1, stronger effect = lower value
[19] = locus YPL256C, strain CLN2, stronger effect = lower value

Measured: normalized growth

Nc1ncnc2c1ncn2C1CCCO1 (centres undefined)
inactive: locus YAL013W, strain DEP1, stronger effect = lower value 1.03 | [1] 1.03 | [2] 0.997 | [3] 1.02 | [4] 0.967 | locus YJR075W, strain HOC1, stronger effect = lower value 1.02 | [5] 1 | [6] 0.989 | [7] 0.986 | [8] 0.967 | [9] 1 | [10] 0.977 | [11] 1.02

O=C1c2cccc3c(Sc4ccccc4)ccc(c23)C(=O)N1NCCO
inactive: locus YAR019C, strain CDC15, stronger effect = lower value 0.921 | locus YBL105C, strain PKC1, stronger effect = lower value 0.926 | locus YBR135W, strain CKS1, stronger effect = lower value 0.92 | locus YBR136W, strain MEC1, stronger effect = lower value 0.929 | locus YBR160W, strain CDC28, stronger effect = lower value 0.922 | locus YDL017W, strain CDC7, stronger effect = lower value 0.929 | locus YDL028C, strain MPS1, stronger effect = lower value 0.924 | locus YDL101C, strain DUN1, stronger effect = lower value 0.916 | locus YDL108W, strain KIN28, stronger effect = lower value 0.929 | locus YDL132W, strain cdc53, stronger effect = lower value 0.941 | locus YDL214C, strain PRR2, stronger effect = lower value 0.861 | locus YDR052C, strain DBF4, stronger effect = lower value 0.941 | locus YDR054C, strain cdc34, stronger effect = lower value 0.936 | locus YDR226W, strain ADK1, stronger effect = lower value 0.952 | locus YDR477W, strain SNF1, stronger effect = lower value 0.853 | locus YER123W, strain YCK3, stronger effect = lower value 0.855 | locus YER133W, strain GLC7, stronger effect = lower value 0.908 | locus YFL009W, strain cdc4, stronger effect = lower value 0.912 | locus YFL029C, strain CAK1, stronger effect = lower value 0.911 | locus YFR003C, strain YPI1, stronger effect = lower value 0.923 | locus YFR019W, strain FAB1, stronger effect = lower value 0.897 | locus YFR028C, strain CDC14, stronger effect = lower value 0.938 | locus YGR040W, strain KSS1, stronger effect = lower value 0.859 | locus YGR052W, strain FMP48, stronger effect = lower value 0.83 | locus YGR092W, strain DBF2, stronger effect = lower value 0.734 | [13] 0.84 | locus YHR082C, strain KSP1, stronger effect = lower value 0.8 | locus YHR205W, strain SCH9, stronger effect = lower value 0.857 | locus YIL147C, strain SLN1, stronger effect = lower value 0.921 | [14] 0.771 | locus YJL128C, strain PBS2, stronger effect = lower value 0.816 | locus YJL157C, strain FAR1, stronger effect = lower value 0.896 | locus YJR016C, strain ILV3, stronger effect = lower value 0.921 | locus YJR066W, strain TOR1 (second series), stronger effect = lower value 0.93 | [15] 0.805 | locus YKL048C, strain ELM1, stronger effect = lower value 0.831 | locus YKL067W, strain YNK1, stronger effect = lower value 0.861 | locus YKL101W, strain HSL1, stronger effect = lower value 0.804 | locus YKL193C, strain SDS22, stronger effect = lower value 0.912 | locus YKL203C, strain TOR2, stronger effect = lower value 0.887 | locus YLR133W, strain CKI1, stronger effect = lower value 0.844 | locus YLR403W, strain SFP1, stronger effect = lower value 0.863 | locus YML070W, strain DAK1, stronger effect = lower value 0.857 | locus YMR001C, strain CDC5, stronger effect = lower value 0.914 | locus YMR205C, strain PFK2 (second series), stronger effect = lower value 0.854 | locus YMR277W, strain FCP1, stronger effect = lower value 0.904 | locus YNL006W, strain LST8, stronger effect = lower value 0.931 | locus YNL020C, strain ARK1, stronger effect = lower value 0.814 | locus YNL161W, strain CBK1, stronger effect = lower value 0.927 | [17] 0.784 | locus YNL207W, strain RIO2, stronger effect = lower value 0.922 | locus YNL222W, strain SSU72, stronger effect = lower value 0.921 | locus YNL307C, strain MCK1 (second series), stronger effect = lower value 0.834 | locus YOL078W, strain AVO1, stronger effect = lower value 0.911 | locus YOL136C, strain PFK27, stronger effect = lower value 0.853 | locus YOR061W, strain CKA2, stronger effect = lower value 0.877 | locus YOR119C, strain RIO1, stronger effect = lower value 0.936 | [18] 0.845 | locus YOR329C, strain SCD5, stronger effect = lower value 0.93 | locus YPL031C, strain PHO85, stronger effect = lower value 0.837 | locus YPL153C, strain RAD53, stronger effect = lower value 0.82 | locus YPL204W, strain HRR25, stronger effect = lower value 0.837 | locus YPL209C, strain IPL1, stronger effect = lower value 0.923 | locus YPR025C, strain CCL1, stronger effect = lower value 0.926 | locus YPR106W, strain ISR1, stronger effect = lower value 0.915 | locus YPR111W, strain DBF20, stronger effect = lower value 0.957 | strain NNK1, stronger effect = lower value 0.897 | strain TSCII, stronger effect = lower value 0.917
active: [12] 0.577 | [16] 0.771 | [19] 0.757

C[N+]1(C)CCOC(O)(c2ccc(-c3ccc(C4(O)C[N+](C)(C)CCO4)cc3)cc2)C1 (centres undefined)
inactive: [1] 1.09 | [2] 0.993 | locus YDR150W, strain NUM1, stronger effect = lower value 0.99 | [3] 1.02 | [4] 1 | locus YGR078C, strain PAC10, stronger effect = lower value 1.01 | locus YMR263W, strain SAP30, stronger effect = lower value 1 | [5] 0.993 | [6] 1.05 | [7] 1 | [8] 1.01 | [9] 1 | [10] 1.02 | [11] 0.971 | locus YPL241C, strain CIN2, stronger effect = lower value 1

CC(C)NCC(O)COc1ccc(COCCOC(C)C)cc1 (centres undefined)
inactive: locus YAL021C, strain ccr4, stronger effect = lower value 1 | locus YAL026C, strain drs2, stronger effect = lower value 1.01 | locus YAL030W, strain snc1, stronger effect = lower value 0.998 | locus YBL061C, strain skt5, stronger effect = lower value 0.997 | locus YBR009C, strain hhf1, stronger effect = lower value 0.998 | locus YBR023C, strain chs3, stronger effect = lower value 0.998 | locus YBR171W, strain sec66, stronger effect = lower value 1 | locus YBR231C, strain swc5, stronger effect = lower value 1 | locus YBR279W, strain paf1, stronger effect = lower value 1 | locus YCL011C, strain gbp2, stronger effect = lower value 1.01 | locus YCL016C, strain dcc1, stronger effect = lower value 0.999 | locus YCL061C, strain MRC1, stronger effect = lower value 1 | locus YCL069W, strain vba3, stronger effect = lower value 1 | locus YCR088W, strain abp1, stronger effect = lower value 0.997 | locus YDL005C, strain med2, stronger effect = lower value 1 | locus YDL040C, strain nat1, stronger effect = lower value 1 | locus YDR001C, strain nth1, stronger effect = lower value 1.01 | locus YDR069C, strain doa4, stronger effect = lower value 1.02 | locus YDR137W, strain rgp1, stronger effect = lower value 1.02 | locus YDR159W, strain sac3, stronger effect = lower value 0.979 | locus YDR195W, strain ref2 0.97 | locus YDR297W, strain sur2, stronger effect = lower value 1.01 | locus YDR334W, strain swr1, stronger effect = lower value 1 | locus YDR335W, strain msn5, stronger effect = lower value 1 | locus YDR392W, strain spt3, stronger effect = lower value 0.947 | locus YEL003W, strain gim4, stronger effect = lower value 1 | locus YEL037C, strain rad23, stronger effect = lower value 1.02 | locus YEL061C, strain CIN8 (second series), stronger effect = lower value 1 | locus YER015W, strain faa2, stronger effect = lower value 0.995 | locus YER016W, strain bim1, stronger effect = lower value 0.988 | locus YER111C, strain swi4, stronger effect = lower value 1 | locus YER155C, strain BEM2 (second series), stronger effect = lower value 1 | locus YFR010W, strain ubp6, stronger effect = lower value 1.03 | locus YGL167C, strain pmr1, stronger effect = lower value 1.01 | locus YGL173C, strain kem1, stronger effect = lower value 1 | locus YGL227W, strain vid30, stronger effect = lower value 1 | locus YGL240W, strain doc1, stronger effect = lower value 1 | locus YGL253W, strain hxk2, stronger effect = lower value 0.999 | locus YHR013C, strain ard1, stronger effect = lower value 0.995 | locus YHR027C, strain rpn1, stronger effect = lower value 0.999 | [12] 1.04 | [13] 1.05 | locus YHR142W, strain chs7, stronger effect = lower value 1.01 | locus YJL092W, strain hpr5, stronger effect = lower value 0.994 | locus YJL095W, strain BCK1 (second series), stronger effect = lower value 1 | [14] 0.976 | locus YJL115W, strain asf1, stronger effect = lower value 0.999 | locus YJL129C, strain trk1, stronger effect = lower value 1 | locus YJL154C, strain vps35, stronger effect = lower value 1.01 | locus YJL164C, strain tpk1, stronger effect = lower value 1.01 | locus YJL166W, strain qcr8, stronger effect = lower value 1.01 | locus YJL187C, strain SWE1, stronger effect = lower value 1.01 | [15] 0.987 | locus YKL160W, strain elf1, stronger effect = lower value 1 | locus YKR026C, strain gcn3, stronger effect = lower value 0.986 | locus YKR091W, strain srl3, stronger effect = lower value 1 | locus YLL001W, strain dnm1, stronger effect = lower value 0.983 | locus YLL026W, stronger effect = lower value 0.998 | locus YLL041C, strain sdh2, stronger effect = lower value 1 | locus YLR027C, strain aat2, stronger effect = lower value 0.998 | [16] 0.984 | locus YLR221C, strain rsa3, stronger effect = lower value 1.01 | locus YLR258W, strain gsy2, stronger effect = lower value 0.999 | locus YLR262C, strain YPT6 (second series), stronger effect = lower value 1.01 | locus YLR320W, strain mms22, stronger effect = lower value 0.999 | locus YLR342W, strain FKS1, stronger effect = lower value 1 | locus YLR357W, strain rsc2, stronger effect = lower value 0.982 | locus YLR370C, strain arc18, stronger effect = lower value 1 | locus YLR384C, strain iki3, stronger effect = lower value 0.999 | locus YML120C, strain ndi1, stronger effect = lower value 0.984 | locus YMR058W, strain fet3, stronger effect = lower value 1.01 | locus YMR125W, strain sto1, stronger effect = lower value 0.994 | locus YMR129W, stronger effect = lower value 1 | locus YMR205C, strain PFK2, stronger effect = lower value 0.981 | locus YMR231W, strain pep5, stronger effect = lower value 0.998 | locus YNL071W, strain lat1, stronger effect = lower value 1.01 | [17] 0.996 | locus YNL209W, strain ssb2, stronger effect = lower value 1 | locus YNL248C, strain rpa49, stronger effect = lower value 0.999 | locus YNL322C, strain KRE1 (second series), stronger effect = lower value 0.987 | locus YNR049C, strain mso1, stronger effect = lower value 1 | locus YOR001W, strain rrp6, stronger effect = lower value 1 | locus YOR070C, strain gyp1, stronger effect = lower value 1.01 | locus YOR080W, strain dia2, stronger effect = lower value 0.997 | locus YOR083W, strain WHI5, stronger effect = lower value 1 | locus YOR106W, strain vam3, stronger effect = lower value 1.01 | [18] 1.03 | locus YOR265W, strain rbl2, stronger effect = lower value 1.03 | locus YOR270C, strain vph1, stronger effect = lower value 1.01 | locus YOR290C, strain snf2, stronger effect = lower value 1 | locus YPL051W, strain arl3, stronger effect = lower value 1 | locus YPL078C, strain atp4, stronger effect = lower value 1.01 | locus YPL106C, strain sse1, stronger effect = lower value 1 | locus YPL240C, strain hsp82, stronger effect = lower value 1.01 | [19] 1.03

Reference: PubChem BioAssay AID1159580 (chemical genetic matrix, 2015)
